This test is described as follows: NCI Yeast Anticancer Drug Screen. Data for the cln2 rad14 strain (AID 165).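 Note: 0% = growth equal to vehicle treated cultures.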 As to conditions: S. cerevisiae cln2 rad14 strain, stronger effect = higher value. As for the experimental part: Growth inhibition of yeast strains with defined genetic alterations is measured as a screen for potential anti-cancer activity. Selected strains with alterations in DNA damage repair or cell cycle control were exposed to compounds and growth inhibition was measured relative to vehicle treated controls. The strain used in this assay is cln2 rad14

[1] abbreviates: at 5.0 µM (retest, dose inferred, filed as 0.5).
[2] abbreviates: at 50.0 µM (retest, dose inferred, filed as 5.0).

Where “and” joins values, the source holds several entries; their conditions need not be identical. Identical values can stand only once. The panel holds about 79,000 compounds, 15% with a hit somewhere; the sample as a whole holds those more often. Some structures have more than one record in an assay (separate samples or runs), and their calls can disagree. Calls of active or inactive are those of the source. Cut-off read from the data, not from the text of the source: active = growth inhibition above about 70%; inactive = the rest.

With `CC(C)OC(=S)SSC(=S)OC(C)C`, the growth inhibition runs as follows: under setting [1], 33% (inactive) and 9% (inactive); under setting [2], 94% (active) and 84% (active); (at 50.0 µM) 98.4% (active).

Turning to `COc1ccc2nc3cc(Cl)ccc3c(NCCCNCc3cc(OC)c(OC)c(OC)c3)c2c1`, the growth inhibition is 21% (inactive) under setting [1], 83% (active) under setting [2] and 98.8% (active) (at 50.0 µM).

As for `Cc1nc2c(nc1C)C(=O)c1ccccc1C2=O`, the growth inhibition reads like this: under setting [1], 11% (inactive); under setting [2], 91% (active); (at 50.0 µM) 31.9% (inactive).

As for `CCCCCCCCCCCC[N+](C)(C)Cc1ccccc1`, the growth inhibition runs as follows: under setting [1], 56% (inactive) and 88% (active); under setting [2], 99% (active) and 97% (active); (at 50.0 µM) 99.4% (active) and 98% (active).

In the case of `COc1cc(O)c2c(c1)C(=O)c1cc3c(c(O)c1C2=O)C(OC1OC(C)C(OC)C(O)C1OC)C(OC)C(C)(O)C3=O` (configuration not stated), the growth inhibition under setting [1] was 22% (inactive); the growth inhibition under setting [2] was 98% (active); the growth inhibition (at 50.0 µM) is 98.3% (active) and 89.2% (active).

Consider `COc1cccc2c1C(=O)c1c(O)c3c(c(O)c1C2=O)C[C@@](O)(C(=O)CO)C[C@@H]3OC1CC(N)C(O)C(C)O1` (some centres not stated), for which the growth inhibition under setting [1] is 25% (inactive) and 5% (inactive) and -23% (inactive); the growth inhibition under setting [2] was 98% (active) and 49% (inactive) and 1% (inactive); the growth inhibition (at 50.0 µM) is 90.5% (active) and 11.1% (inactive) and 91.5% (active).

With `O=C(NC(C(=O)O)c1ccccc1)OCc1ccccc1` (configuration not stated), the growth inhibition under setting [1] is 1% (inactive); the growth inhibition under setting [2] was -2% (inactive); the growth inhibition (at 50.0 µM) was -12.2% (inactive) and 88% (active).

With `CCCCCCCCCCCCCCCC[N+](C)(C)Cc1cnc[nH]1`, the growth inhibition is 95% (active) under setting [1], 99% (active) under setting [2] and 89.7% (active) (at 50.0 µM).

As for `OC(CF)(c1ccc(Cl)cc1)c1ccc(Cl)cc1`, the growth inhibition runs as follows: under setting [1], 39% (inactive); under setting [2], 97% (active); (at 50.0 µM) 91.4% (active).

For the compound `COC(=O)C#CC(=O)OC`, the growth inhibition is 21% (inactive) under setting [1]; 96% (active) under setting [2]; 17.9% (inactive) and 9.6% (inactive) (at 50.0 µM).

Take `Fc1ccc(NC(=S)SCc2ccc3c(c2)OCO3)cc1`: the growth inhibition is, setting by setting: under setting [1], -13% (inactive); under setting [2], 95% (active); (at 50.0 µM) 98.5% (active).

Take `CC(=O)OCC1OC(n2c(C)c(C(C)=O)c(-c3ccco3)c(C#N)c2=S)C(OC(C)=O)C(OC(C)=O)C1OC(C)=O` (configuration not stated): the growth inhibition was 6% (inactive) under setting [1]; 22% (inactive) under setting [2]; -13.6% (inactive) and 40.8% (inactive) (at 50.0 µM).

With `Cc1cc(NS(=O)(=O)c2ccc(N=Nc3cc(N=Nc4ccc(S(=O)(=O)Nc5cc(C)nc(C)n5)cc4)c4c(NC(=O)C(Cl)Cl)cccc4c3OC(=O)C(Cl)Cl)cc2)nc(C)n1` (tested in a mixture with another compound), the growth inhibition runs as follows: under setting [1], 16% (inactive); under setting [2], 80% (active); (at 50.0 µM) -3.85% (inactive) and 41.8% (inactive).

Consider `CCOc1ccc(N/N=C(\CCC(=O)O)C(=O)O)cc1`, for which the growth inhibition under setting [1] is -64% (inactive), the growth inhibition under setting [2] is 94% (active) and the growth inhibition (at 50.0 µM) was 94.1% (active).

Source of the values: PubChem BioAssay (NCI).
